From PubChem BioAssay AID2284129 (EPA ToxCast)
Calls of active or inactive are those of the source. How the source made its calls: active means hit-call score of the fitted dose curve at least 0.9, where 1 is the maximum; inactive means score below 0.9.

These compounds were tested against human Cyclooxygenase COX2, PTGS2 (gene 5743) (UniProt P35354) (assay: ERF_FR_ENZ_hPTGS2: Eurofins (ERF) Enzymatic LeadHunter Assay for human Cyclooxygenase COX2, conducted at France lab site).
Protocol: ERF_FR_ENZ_hPTGS2 is a biochemical, single-readout assay that uses extracted gene-proteins in a cell-free assay. Measurements were taken 0.083 hour after chemical dosing in a 96-well plate. See COX2 Human Cyclooxygenase Enzymatic Assay, Cerep.ERF_FR_ENZ_hPTGS2 is an assay component calculated from the ERF_FR_ENZ_hPTGS2 assay. It is designed to measure enzyme activity using a type of enzyme reporter as detected by fluorescence intensity with fluorimetry technology.Data from the assay component ERF_FR_ENZ_hPTGS2 was analyzed at the assay endpoint, ERF_FR_ENZ_hPTGS2, in the positive analysis fitting direction relative to DMSO as the negative control and baseline of activity. Using a type of enzyme reporter, loss-of-signal activity can be used to understand changes in binding as they relate to gene PTGS2. To generalize the intended target to other relatable targets, this assay endpoint is annotated to the stress response intended target family, where the subfamily is cyclooxygenase.
Human cells are incubated for 5 minutes at room temprature with Arachidonic acid (1.2uM) + ADHP (25 uM) as sunstrate and ns-398 as control inhibitor. Test Sample Requirements: Minimum for 1) Screen: 60 ul of 10 mM stock -OR- 1 mg (pre-weighed) for 10 uM final testing. 2) Dose Response: 90 ul of 10 mM stock -OR- 1 mg (pre-weighed) for a top concentration at 10 uM.

Sequence of human Cyclooxygenase COX2, PTGS2 (gene 5743) (P35354 whole entry, looked up): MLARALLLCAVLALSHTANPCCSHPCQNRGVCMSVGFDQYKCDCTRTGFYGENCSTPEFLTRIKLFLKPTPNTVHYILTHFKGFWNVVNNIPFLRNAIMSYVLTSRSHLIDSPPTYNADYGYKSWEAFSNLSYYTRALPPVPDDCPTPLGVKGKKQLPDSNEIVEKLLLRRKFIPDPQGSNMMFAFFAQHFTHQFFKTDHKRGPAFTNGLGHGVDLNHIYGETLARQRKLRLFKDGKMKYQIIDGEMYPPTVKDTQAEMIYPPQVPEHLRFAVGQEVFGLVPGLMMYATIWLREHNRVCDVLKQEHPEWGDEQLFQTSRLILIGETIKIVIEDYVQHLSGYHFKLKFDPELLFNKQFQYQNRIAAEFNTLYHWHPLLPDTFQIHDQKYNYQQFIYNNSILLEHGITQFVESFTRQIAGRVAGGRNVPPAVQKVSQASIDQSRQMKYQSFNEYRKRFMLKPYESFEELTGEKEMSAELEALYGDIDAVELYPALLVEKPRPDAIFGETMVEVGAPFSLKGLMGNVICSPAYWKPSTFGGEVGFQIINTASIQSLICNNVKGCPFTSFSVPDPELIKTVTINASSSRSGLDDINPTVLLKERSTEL

SMILES | AC50
COc1cc(CCC(=O)CC(=O)CCc2ccc(O)c(OC)c2)ccc1O | 274 nM (active)
